Most compounds without a hit are left out; they make up all but 2.5% or so of the library.
Mito fusion act: qHTS Assay for Small Molecule Inhibitors of Mitochondrial Division or Activators of Mitochondrial Fusion; S. cerevisiae fusion-defective mutant growth rescue, CellTiterGlo 48 h; Potency, µM (titrated, usually from 46.1 µM), inactives show at the highest dose growth rescue (activation), usual class: activators; hit rate 0.23% among 320,000; note: potency is the fitted concentration of half-maximal effect; % of control where 0% means no effect; nearly all actives have a fitted effect of over 45% in size
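Yeast fusion mutant, YPEG (non-fermentable carbon), compound, 48 h at 37C non-permissive; CellTiterGlo added, 10 min RT, luminescence read. Rescued growth = division inhibition.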
TDP43 rescue: qHTS of TDP-43 Inhibitors. hit rate 1.8% among 410,000. Potency, µM (series often up to 46.1 µM), without a hit: top-dose growth rescue (activation), hits mostly activators. AID 652104, 2013. TDP-43 expressing yeast growth rescue, BacTiter-Glo, 24 h; note: potency is the fitted concentration of half-maximal effect; % of control where 0% means no effect; nearly all actives have a fitted effect of over 50% in size
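Galactose-induced TDP-43 yeast, OD600=0.02, compound pinned; 24 hr, 30 deg C; BacTiter-Glo luminescence for growth. Inhibitors of TDP-43 toxicity read as activators.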
aSyn rescue: qHTS of alpha-syn Inhibitors; Yeast expressing alpha-synuclein, growth rescue, BacTiter-Glo, 24 h; Potency, µM (series often up to 46.1 µM), for inactives: at the top dose growth rescue (activation), usual class: activators; hit rate 0.14% among 370,000; AID 652106, 2013; note: potency is the fitted concentration of half-maximal effect; % of control where 0% means no effect; nearly all actives have a fitted effect of over 65% in size
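Readout is rescue of growth in alpha-synuclein-expressing yeast, so inhibitors of toxicity appear as activators. Growth after 24 hr at 30 deg C in galactose medium is quantified by luminescence.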
Anesthetic bind: qHTS Assay for Identification of Novel General Anesthetics; Ferritin light chain (Equus caballus), P02791; apoferritin/1-aminoanthracene competitive binding, fluorescence; Potency, µM (top dose mostly 77.5 µM), inactives show at the highest dose activity change, negative = displacement, actives largely listed as inhibitors; hit rate 0.074% among 350,000; AID 485281, 2010; note: potency is the fitted concentration of half-maximal effect; % is set by controls: 0 for no effect and ±100 for the full control effect; nearly all actives have a fitted effect of over 20% in size
Target sequence (P02791 2-175 limits assumed): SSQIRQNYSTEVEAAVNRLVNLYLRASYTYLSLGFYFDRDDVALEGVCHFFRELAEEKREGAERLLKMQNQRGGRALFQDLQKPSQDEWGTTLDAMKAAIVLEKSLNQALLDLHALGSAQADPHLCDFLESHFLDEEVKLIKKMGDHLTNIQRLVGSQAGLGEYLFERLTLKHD
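Horse-spleen apoferritin (10 uM) was mixed with 50% saturated 1-aminoanthracene in PBS, exposed to compounds for 10 min at room temperature, and read for fluorescence (ex 380 nm, em 535 nm). Competitive displacement was fitted with a four-parameter Hill equation.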
pAkt inh: HTS Assay for Inhibitors of Akt Phophorylation: Primary Screen | Neuro2A IGF-stimulated pAkt S473 HTRF, 20 min; stronger effect = lower value | hit rate 0.32% among 360,000 | AID 651550, 2012 | activity change, % for hits at 50 µM; in the data active = activity change below about -80%; inconclusive = mostly about -51% to -80%; note: % is set by controls: 0 for no effect and ±100 for the full control effect
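Neuro2A cells (4,500/well, DMEM with 0.5% FBS) were treated with compound at a single 50 µM final concentration, stimulated with 6 nM IGF for 20 min at 37 °C, and lysed. Phospho-Akt Ser473 was read by HTRF as 665/615 ratio ×10^4.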
CCT modulator: High-Throughput Screening for Modulators of Cytosolic Chaperonin Activity | purified chaperonin ATPase assay, HTRF ADP detection, 30 min | activity change, % (concentration not given with the values), hits read low | hit rate 0.3% among 360,000 | AID 651819, 2012; in the data active = activity change below about -30%; note: % is set by controls: 0 for no effect and ±100 for the full control effect
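First, chaperonin was dispensed at 40 nM or 20 nM final depending on batch activity. Next, compounds were pinned at 76 uM and ATP added at 10 uM. After 30 min at 37 °C, ADP detection reagents ran 30 min at ambient temperature.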
Active calls of the source: *; i = inactive; u = inconclusive; x = not tested or not shown; [ ] = dose if it differs, or a comment. Unless noted, calls come from the whole dose curve; as a rule, active = well fitted curve in the direction sought with a large enough effect; inconclusive = small, poorly fitted or top-dose-only effect, or another doubt; inactive = no such curve, though single readings can be large; an effect the other way counts as inactive or inconclusive.

SMILES	Mito fusion act	TDP43 rescue	aSyn rescue	Anesthetic bind	pAkt inh	CCT modulator
COCCCNCCOCCOc1ccc(C)cc1[N+](=O)[O-]	-1%	2%	1%	-8%	i	-40*
COc1ccc(C(=O)O/N=C(\N)c2ccccc2)c(OC)c1	5%	14µM*	-39%	2%	i	-1
COC(=O)C1=NN(c2ccc(C)cc2)C2(S1)SC(C(C)=O)=C(C)N2c1ccccc1 (centres undefined)	-3%	0%	3%	-9%	i	-2
S=C(Nc1ccccn1)Nc1ccccc1Cl	0%	16µM*	-4%	4%	i	-4
O=C(CN1CCCCCCC1)N/N=C/c1ccccc1F	4%	0%	2%	-21%	i	-1
O=C(NCCc1csc(-c2ccccc2)n1)c1ccc(Br)o1	20%	22µM*	6%	-12%	i	-1
Cc1cccc(/C=N/n2c(COc3ccccc3)n[nH]c2=S)c1	-7%	29%	1%	-7%	i	1
CC1(C(=O)O)CCCN(C(=O)C2(c3ccc(Cl)cc3)CCCC2)C1 (centres undefined)	x	18µM*	-8%	x	i	1
CCOC(=O)C1CCCc2c1[nH]c1ccc(Cl)cc21 (centres undefined)	-6%	13µM*	1%	-11%	i	-1
NCCCN(Cc1ccccc1)c1ccc(Br)cn1	x	x	-1%	x	x	x
COc1ccc(C(=O)/C=C/Nc2cc(C)on2)c(OC)c1	-4%	u	13µM*	-17%	i	1
O=C(Cc1ccccc1)NN1C(=O)C2C3C=CC(C3)C2C1=O (centres undefined)	-1%	-10%	-2%	-7%	i	-1
CCOC(=O)c1sc(NNC(=O)c2ccc(F)cc2)nc1C	14%	14µM*	u	3%	i	-3
COC(=O)c1ccc2c(c1)N(Cc1cc(C)ccc1C)C(=O)c1ccccc1S2	x	0%	4%	1%	x	x
CCN1CCOC(=O)C1CC(=O)Nc1cc(C)cc(C)c1 (centres undefined)	x	-92%	x	u	x	x
O=C(COC(=O)C12CC3CC(CC(Br)(C3)C1)C2)NCc1ccco1	x	x	-5%	x	x	x
Cc1ccc(C2=NNC(=O)C(c3ccc(Cl)cc3)C2)cc1 (centres undefined)	12%	22µM*	15%	-23%	i	-1
O=C(COC(=O)c1cccnc1)Nc1ccccc1	-6%	-4%	-2%	-5%	i	1
C(=N\NC1=Nc2cccc3cccc1c23)/c1ccccn1	-5%	20µM*	0%	u	i	1
COc1cccc(NC(=O)Cn2cnc3c(nc4n3CCCCC4)c2=O)c1	x	22%	x	-2%	x	x
O=C(CCCSc1ccccc1)Nc1nc(-c2ccccn2)cs1	18%	-64%	u	u	-106%*	3
COCc1nc2sc3c(c2c(=O)[nH]1)CCCC3	22µM*	9%	-20%	-13%	i	0
CCc1cccc(NC(=O)Cn2cc(C(=O)c3ccncc3)c(=O)c3cc(C)c(C)cc32)c1	x	6%	x	32%	x	x
COc1ccc(/C=C/c2ccccc2)cc1C1C2C=CCCC2(C)C(=O)N1Cc1ccccc1 (centres undefined)	x	x	x	77%	x	x
CCOC(=O)N1CCc2c(sc3c2c(=O)n(Cc2ccccc2)c(=O)n3CC(=O)Nc2ccc(F)cc2)C1	x	6%	x	-10%	x	x
SMILES	Mito fusion act	TDP43 rescue	aSyn rescue	Anesthetic bind	pAkt inh	CCT modulator
O=c1c2ccccc2nnn1Cc1cccc2ccccc12	2%	13µM*	-1%	u	i	-2
CC/C(=N\NC(=O)CSCc1ccccc1Cl)c1ccc2c(c1)OCCO2	-3%	9%	2%	u	i	0
O=C1C=C(c2ccc(CO)cc2)C[C@@H](c2ccc3c(c2)OCO3)C1	8%	13µM*	-1%	x	i	0
C[C@@H]1OC(Oc2ccccc2-c2cc(=O)c3c(O)cc(O)c([C@@H]4O[C@H](CO)[C@@H](O)[C@H](O)[C@H]4O)c3o2)[C@H](O)[C@H](O)[C@H]1O (some centres undefined)	x	x	x	2%	x	x
Cc1cc(C(=O)CSc2cccc[n+]2[O-])c(C)n1-c1ccccc1	5%	u	u	-7%	i	-38*
CCOC(=O)c1cnc2ccc(OC)cc2c1Nc1ccc(OCc2ccccc2Cl)cc1	x	20µM*	x	u	x	x
CC(=O)Nc1ccc(NC(=O)C2(C)Cc3c(-c4cccc(C(F)(F)F)c4)ccnc3O2)cc1 (centres undefined)	x	18%	24%	x	i	-1
NC(N)=Nc1ccc(/C=C2\C=Cc3ccccc32)cc1	x	x	-14%	x	x	x
COc1ccc(-c2nn(C)c3sc(C(=O)Nc4cc(OC)c(OC)c(OC)c4)cc23)cc1OC	x	14%	x	63%	x	x
Cn1c(=O)c2c(SCC(=O)Nc3ccccc3C(F)(F)F)nc(C3CCCC3)nc2n(C)c1=O	x	10%[9.22 µM]	x	-5%	x	x
CCCCc1ccc(NC(=O)CC(C)=O)cc1	7%	6%	9%	u	i	-2
N#Cc1c(-c2ccc3c(c2)OCO3)csc1N	10%	16µM*	1%	-6%	i	0
Cc1cc2ccccc2n1CCNC(=O)c1cccc(Cl)c1	x	14µM*	x	-15%	x	x
COc1cccc(-c2sc3ccc(OC)cc3c2-c2ccc(OCCN3CCOCC3)cc2)c1	x	35µM*	-44%	x	i	-1
CC(C)C[C@H](NC(=O)OC(C)(C)C)c1nnc(SCC(=O)Nc2ccc(Br)cc2)o1	2%	0.32µM*	-1%	-17%	i	2
COc1ccc(/C(N)=N/OC(=O)CN(C)S(=O)(=O)c2ccccc2)cc1	20%	13µM*	4%	0%	i	-2
CCCc1nnc(NC(=O)CCC(=O)O)s1	13µM*	0%	0%	2%	i	0

Assay outcomes: PubChem BioAssay, National Center for Advancing Translational Sciences (NCATS)
